# Records with an inconclusive call do not appear. Activity calls are given as the source filed them. Calls come from the whole dose curve; as a rule, active = well fitted inhibition curve with a large enough effect; inconclusive = small, poorly fitted or top-dose-only effect; inactive = no such curve, though single readings can be large or run the other way. Where a SMILES comes first, the peptide text is derived from it.
# Assay: Primary qHTS for inhibitors of nuclear receptor binding SET domain protein 2 (NSD2) in an RCH-ACV wild type WT cells (2C) (AID 1645877); note: nearly all actives have a fitted effect of over 70% in size
# Settings: RCH-ACV (leukaemia line) NSD2 WT (2C) viability, CellTiter-Glo, 72 h; series mostly up to 44.9 µM; activity change, negative = cell killing: at the top concentration
# % is set by controls: 0 for no effect and ±100 for the full control effect; potency is the fitted concentration of half-maximal effect.
Compound,"activity change, negative = cell killing",Potency,outcome
COc1cc([C@@H](O[C@@H]2O[C@H](CO)[C@@H](O)[C@H](O)[C@H]2O)[C@@H]2CO[C@H](c3ccc(O)c(OC)c3)[C@H]2CO)ccc1O,-14.2% [at 17.3 µM] (inactive),,
CC1(C)CC[C@]2(C(=O)O[C@@H]3O[C@H](CO)[C@@H](O)[C@H](O)[C@H]3O)CC[C@]3(C)C(=CCC4[C@@]5(C)CC[C@H](O[C@@H]6O[C@H](C(=O)O)[C@@H](O[C@@H]7O[C@H](CO)[C@@H](O)[C@H](O)[C@H]7O)[C@H](O)[C@H]6O)C(C)(C)C5CC[C@]43C)C2C1 (stereo partly specified),2.22% [at 9.23 µM] (inactive),,
O=c1[nH]ccc2nc(-c3ccc(CN4CCC(c5nc(-c6ccccn6)n[nH]5)CC4)cc3)c(-c3ccccc3)cc12,,0.0817 µM (active),
CC(=O)Nc1cccc2c1c(Sc1ccc(Cl)cc1)c(C)n2CC(=O)O,-14% (inactive),,
Cc1nnc(-c2sc(NC(=O)[C@H](C(C)C)n3c(=O)[nH]c4ccccc4c3=O)nc2C)o1,-8.46% (inactive),,
COc1ccc(C2OCC3C(c4cc(OC)c5c(c4)OCO5)OCC23)cc1OC (stereo unspecified),-3.37% [at 17.3 µM] (inactive),,
CC(=O)OC12CC(C)C(O)C1/C=C(/COC1OC(CO)C(O)C(O)C1O)CCC1C(/C=C(\C)C2=O)C1(C)C (stereo unspecified),-3.1% [at 17.3 µM] (inactive),,
COC(=O)C1=COC(O[C@@H]2O[C@H](COC(=O)/C=C/c3ccc(O)cc3)[C@@H](O)[C@H](O)[C@H]2O)C2C(CO)=CCC12 (stereo partly specified),-2.48% [at 17.3 µM] (inactive),,
C[C@@]12CC3(S(=O)(=O)O)OC(O1)[C@]1(COC(=O)c4ccccc4)[C@H]3C[C@]21O[C@@H]1O[C@H](CO)[C@@H](O)[C@H](O)[C@H]1O,-6.65% [at 17.3 µM] (inactive),,
OC[C@H]1O[C@@H](OCCc2ccccc2)[C@H](O[C@@H]2OC[C@@H](O)[C@H](O)[C@H]2O)[C@@H](O)[C@@H]1O,-5.66% [at 17.3 µM] (inactive),,
CC1=C2CC3C(CCC3(C)O)C(C)(O)CC2OC1=O (stereo unspecified),-3.41% (inactive),,
C=C(CC/C=C(\C)C(=O)O)C1(O)CC=C(C)CC1 (stereo unspecified),-5.54% (inactive),,
H-DPPDPDRFYGMM-NH2,,,inactive [at 17.3 µM]
CC(C)(Oc1ccc(-c2nc3cc(Cl)ccc3s2)cc1)C(=O)O,-11.7% (inactive),,
C=C1C2CCC3C(CCC4[C@@]3(C)CCC[C@@]4(C)C(=O)O)(C2)[C@@H]1OC(=O)/C(C)=C\C (stereo partly specified),,,inactive [at 17.3 µM]
CC(=O)OCC1OC(O[C@H]2CC[C@]34C[C@]35CC(O)[C@]3(C)[C@@H]([C@H](C)CC/C=C(\C)C(=O)O)C(O)C[C@@]3(C)C5CC[C@H]4C2(C)C)C(O)C(O)C1OC1OCC(O)C(O)C1O (stereo partly specified),-13.7% [at 9.23 µM] (inactive),,
CC(=O)/C=C/C1C(C)CC(O[C@@H]2O[C@H](CO)[C@@H](O)[C@H](O)[C@H]2O)CC1(C)C (stereo partly specified),,,inactive
CC(=O)/C=C/C1(O)C(C)(C)CC(O)CC1(C)O (stereo unspecified),,,inactive
CN(C)c1ccc(C2O[C@@H](c3ccccc3)C[C@H](c3ccccc3)O2)cc1 (stereo partly specified),,,inactive
Nc1ccc(-n2nc(C(F)(F)F)cc2C(F)(F)F)cc1,-11.5% (inactive),,
C[C@@H]1C(=O)O[C@H]2[C@H]1CC[C@@]1(C)C(=O)C=C[C@@](C)(O)[C@H]21,,,inactive
COC(=O)C[C@@H]1C(C(=O)O)=CO[C@@H](O[C@@H]2O[C@H](CO)[C@@H](O)[C@H](O)[C@H]2O)/C1=C\COC(=O)/C=C/c1ccc(O)c(OC)c1,-1.7% [at 17.3 µM] (inactive),,
COc1cc(CO)ccc1O[C@@H]1O[C@H](CO)[C@@H](O)[C@H](O)[C@H]1O,-11.5% (inactive),,
CCCO[C@@H]1O[C@H](CO)[C@@H](O)[C@H](O)[C@H]1O[C@@H]1OC[C@@H](O)[C@H](O)[C@H]1O,3.9% (inactive),,
CSCC[C@H](NC(=O)[C@H](CO)NC(=O)[C@H](CCC(=O)O)NC(C)=O)C(=O)N[C@H](C=O)CC(=O)O (Ac-ESMD-aldehyde),-15.7% [at 9.23 µM] (inactive),,
C[C@]1(OC(=O)/C=C\c2ccc(O)cc2)C[C@@H](O)[C@]2(O)C=CO[C@@H](O[C@@H]3O[C@H](CO)[C@@H](O)[C@H](O)[C@H]3O)C12 (stereo partly specified),-17.3% [at 17.3 µM] (inactive),,
